From PubChem BioAssay (NCATS)
Several values for one entry are separate records, joined by “and”; a condition that tells them apart may be missing. Identical values can stand only once. Inconclusive results are not listed. Activity calls are given as the source filed them. The call rests on the fitted dose curve; in most records, active means well fitted curve in the direction sought with a large enough effect; inconclusive means small, poorly fitted or top-dose-only effect, or another doubt; inactive means no such curve, though single readings can be large; an effect the other way counts as inactive or inconclusive.

Experiments:
[1] = system: Hek293T; test: Primary qHTS to identify gynecologic anti-cancer compounds using libraries of approved drugs and bioactive compounds (AID 1345084); settings: Gynecologic cancer cell panel viability, ATPlite luminescence, 48 h, control line for the selectivity index; series mostly up to 57.5 µM; further: nearly all actives have a fitted effect of over 55% in size
In short: (§1)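 Cytotoxicity screen measuring ATP content by luciferase luminescence. Each compound is applied at five concentrations for 48 h at 37 C with 5% CO2.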

[2] = system: OV90; test: as above; settings: Gynecologic cancer cell panel viability, ATPlite luminescence, 48 h; series mostly up to 57.5 µM
In short: as §1

[3] = system: SKOV3; test: as above; settings: Gynecologic cancer cell panel viability, ATPlite luminescence, 48 h; series mostly up to 57.5 µM
In short: as §1

[4] = Drug repurposing screens with cells derived from glioblastoma tumor samples (AID 1345199); settings: GBM patient neurospheres viability, ATP luminescence, 48 h; further: nearly all actives have a fitted effect of over 40% in size
In short: (§2)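 Primary testing used CD133+ neurospheres from four GBM patients, seven concentrations, 48 h exposure and ATP-based viability; confirmation added three slower-growing patient lines.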

[5] = system: astro; test: as above; settings: viability, ATP luminescence, 48 h; series mostly up to 45.9 µM
In short: as §2

[6] = system: JEG-3; test: Primary qHTS to identify gynecologic anti-cancer compounds using libraries of approved drugs and bioactive compounds (AID 1345084); settings: Gynecologic cancer cell panel viability, ATPlite luminescence, 48 h; series mostly up to 57.5 µM; further: nearly all actives have a fitted effect of over 55% in size
In short: as §1

[7] = system: PA-1; test: as above; settings: Gynecologic cancer cell panel viability, ATPlite luminescence, 48 h; series mostly up to 57.5 µM
In short: as §1

[8] = system: Tov-21-G; test: as above; settings: Gynecologic cancer cell panel viability, ATPlite luminescence, 48 h; series mostly up to 57.5 µM
In short: as §1

[9] = system: Tov112D; test: as above; settings: Gynecologic cancer cell panel viability, ATPlite luminescence, 48 h; series mostly up to 57.5 µM
In short: as §1

[10] = at 46.1 µM (top of the series), tumour line C
[11] = at 45.9 µM (top of the series), tumour line D
On the % scale 0 is the no-effect control and ±100 the full control effect; potency means the concentration at half of the fitted maximal effect.

CN1CCc2cccc3c2[C@H]1Cc1ccc(O)c(O)c1-3
active: Potency ([4]; tumour line A) 11.2 µM | Potency [5] 20 µM
inactive: Potency [1] | Potency [2] | Potency [3] | activity, negative = cell killing [4, 10] -0.121%

CNCCCCOc1ccccc1Cc1ccccc1
inactive: Potency [6] | Potency [7] | Potency [8] | Potency [9]

CC(C)n1c(/C=C/[C@@H](O)C[C@@H](O)CC(=O)O)c(-c2ccc(F)cc2)c2ccccc21
active: Potency [2] 8.91 µM | Potency ([4]; tumour line A) 11.2 µM
inactive: Potency [1] | Potency [3] | Potency [8] | activity, negative = cell killing ([4]; at 45.9 µM (top of the series), tumour line B) -35.6% | activity, negative = cell killing [4, 11] -90.6% | activity, negative = cell killing [4, 10] -19.1%

CCCCNc1ccc(C(=O)OCCOCCOCCOCCOCCOCCOCCOCCOCCOC)cc1
inactive: Potency [6] | Potency [8] | Potency [9] | activity, negative = cell killing ([4]; at 20 µM (top of the series), tumour line C) 19.8% | activity, negative = cell killing ([4]; at 21.2 µM (top of the series), tumour line B) -6.92% | activity, negative = cell killing ([4]; at 21.2 µM (top of the series), tumour line D) -6.38% | activity, negative = cell killing ([4]; at 21.3 µM (top of the series), tumour line A) -27% | Potency [5]

O=C(Nc1ncc([N+](=O)[O-])s1)c1cccs1
inactive: Potency [6] | Potency [3]
active: Potency [2] 20 µM

CCCCCCCCCCCCOCCOCCOCCOCCOCCOCCOCCOCCOCCO
inactive: Potency [6] | Potency [8] | Potency [9]
active: Potency [2] 28.2 µM | Potency [5] 3.16 µM

CCOC(=O)[C@H](CCc1ccccc1)N[C@@H](C)C(=O)N1[C@H](C(=O)O)C[C@H]2CCCC[C@@H]21
inactive: activity, negative = cell killing [4, 11] 2.82% | activity, negative = cell killing ([4]; at 46 µM (top of the series), tumour line A) -15.6% | activity, negative = cell killing [4, 10] 1.22% and -4.13%
